The full list was thinned out, with hits kept by preference.
Tgondii IFNg = T. gondii growth inhibition with IFN-gamma, primary screen, cell-based | actives 3.8% (n = 69,000) | activity change, negative = inhibition, % (no concentration beside the values) | Toxoplasma gondii growth in IFN-gamma-treated host cells; stronger effect = lower value | AID 1259416, 2018; in the data active = activity change below about -70%, passing the limit was not always enough;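 note: host cells are HeLa cells infected with Toxoplasma gondii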
Numbers without * were called inactive.

`COc1ccc(NC(=O)N2CCOCC2)cc1` gave Tgondii IFNg 33.
Screening CCC/C=C/c1cccc(-n2cnnc2)c1 returned Tgondii IFNg -32.
For CCc1cccc(NC(=O)CN2C(=O)CCc3cc(S(=O)(=O)N4CCCCC4C)ccc32)c1 (stereo not given) the results were Tgondii IFNg -77*.
CC(C)CCN1CCc2[nH]nc(C(=O)N3CC=CC3)c2C1 was read as Tgondii IFNg 40.
Screening OCC1(Cc2cccc(C(F)(F)F)c2)CCN(c2ccc3ccccc3n2)CC1 returned Tgondii IFNg 0.
Screening O=C(NCc1ccccn1)C1CC(=O)N(CCc2ccc(F)cc2)C1 (stereo not given) returned Tgondii IFNg 15.
For Cc1ccc(NC(=O)CN2C(=O)CCc3cc(S(=O)(=O)N4CCCCC4C)ccc32)cc1F (stereo not given) the results were Tgondii IFNg -47.
`COc1ccc(C)cc1N1CC(C(=O)Nc2cccc(-n3nnnc3C)c2)CC1=O` (stereo not given) gave Tgondii IFNg 6.
For CC12CCC3c4ccc(O)cc4CCC3C1C[C@H](O)[C@@H]2O (stereo not given in full) the results were Tgondii IFNg 8.
COc1cccc(-c2nc3c(s2)CN(C(=O)Nc2ccccc2C)CC3)c1 was read as Tgondii IFNg 25.
O=C(c1ccc(F)cc1F)N1CCC(c2nc3ccc(-c4cccnc4)cn3n2)CC1 was read as Tgondii IFNg -3.
For Cn1ccnc1-c1cnc(NCc2ccccn2)nc1-c1ccco1 the results were Tgondii IFNg 26.
Screening CS(=O)(=O)N1C[C@H]2CNC[C@@]2(C(=O)N2CCc3ccccc3C2)C1 returned Tgondii IFNg 1.
CCCc1n[nH]c(=O)n1Cc1ccccc1F was read as Tgondii IFNg 5.
For Cc1nc(C)c(C(=O)c2ccccc2)cc1C(=O)c1ccccc1 the results were Tgondii IFNg -10.
`O=C(Cc1cccs1)N1CCC2(CC1)Nc1cc(F)ccc1-n1cccc12` gave Tgondii IFNg 61.
Screening CCCC(=O)N1CCc2c([nH]c3ccccc23)C1c1ccc(F)cc1 (stereo not given) returned Tgondii IFNg 1.
Screening O=C(C1CC1)N1CCc2c(ncnc2NCc2ccccc2-n2ccnc2)C1 returned Tgondii IFNg 27.
`COc1ccc(Nc2nc(-c3nnc(-c4cccc(C)c4)o3)nc3ccccc23)cc1OC` gave Tgondii IFNg inactive.
For CC(=O)OC(C)C1CCC2C3CC[C@H]4CC(=O)CCC4(C)C3CCC12C (stereo not given in full) the results were Tgondii IFNg -97*.
NC(=O)Cc1cccc(C(=O)c2ccccc2)c1N was read as Tgondii IFNg 19.
CN1CCn2c(-c3ccccc3)cnc2C12CCN(S(=O)(=O)c1ccccc1)CC2 was read as Tgondii IFNg -108*.
For CC(NC(=O)c1c(O)c2cccnc2n(-c2cccc(F)c2)c1=O)c1ccccc1 (stereo not given) the results were Tgondii IFNg -109*.
Screening CO[C@@H]1CN(C)C(=O)c2ccc(NC(=O)Nc3cc(F)ccc3F)cc2OC[C@H](C)N(C(=O)c2ccccn2)C[C@@H]1C returned Tgondii IFNg 2.
CC(C)n1cnnc1CN(C)C(=O)C(=O)c1ccco1 was read as Tgondii IFNg 3.
Screening Cc1ncc(CN2CCSCC2)c(CO)c1O returned Tgondii IFNg -76*.
COc1ccccc1NC(=O)N1C[C@@H](O)COC[C@H]2O[C@H](CC(=O)N3CCC(Cc4ccccc4)CC3)CC[C@@H]21 was read as Tgondii IFNg -9.
Screening COc1ccc(NC(=O)C2OC3OC(C)(C)OC3C3OC(C)(C)OC23)cc1 (stereo not given) returned Tgondii IFNg -94*.
CN1C(=O)c2cc(NC(=O)Cc3cccs3)ccc2OC[C@H]2O[C@@H](CC(=O)NCC3CCCCC3)CC[C@@H]21 was read as Tgondii IFNg -23.
COCc1cc(CN(C)Cc2cc3n(n2)CCCNC3)n[nH]1 was read as Tgondii IFNg -2.
For CN(C)CCC1CN(C(=O)CCCc2cn[nH]c2)CCO1 (stereo not given) the results were Tgondii IFNg 0.
`Cc1ccc(S(=O)(=O)N2CCC3(CC2)NCCN=C3NCc2ccccc2)c(C)c1` gave Tgondii IFNg -7.
O=C(O)CCC(=O)N1C[C@@H]2C(CC(=O)Nc3cccnc3)[C@@H]2C1 (stereo not given in full) was read as Tgondii IFNg -7.
Screening O=C(c1ccccc1)c1ccccc1C(=O)c1ccccc1 returned Tgondii IFNg -10.
For CN(C)C(=O)N1CCn2c(CNC(=O)c3cccn3C)cnc2C1 the results were Tgondii IFNg 10.
Screening CCn1ncnc1CN1CCC(c2nn(C)c(=O)n2-c2ccccc2)CC1 returned Tgondii IFNg -74*.
`COc1cccc(-c2nc(Cn3nnc(C(=O)Nc4ccccc4)c3C)c(C)o2)c1OC` gave Tgondii IFNg -50.
`Cc1ccc(CCNC(=O)c2nc(N3CCOCC3)c3ccccc3n2)cc1` gave Tgondii IFNg -84*.
CCS(=O)(=O)N1CC[C@H]2Nc3ccc(F)cc3[C@H]2C1 was read as Tgondii IFNg -5.
`COc1nc(Nc2ccccc2)nc(OC)n1` gave Tgondii IFNg -116*.
CCOCC(=O)N1CCC2(C=Cc3ccccc32)CC1 was read as Tgondii IFNg 24.
`CC(C)c1nc(CN2CCc3onc(-c4cccc(F)c4)c3C2)no1` gave Tgondii IFNg -5.
For CC1COC2(CCN(c3ccc(C#N)cc3)CC2)C1 (stereo not given) the results were Tgondii IFNg -90*.
Cc1ccc(-c2nnc(-c3nc(NCc4ccc(F)cc4)c4ccccc4n3)o2)cc1 was read as Tgondii IFNg 15.
CC[C@H]1OC[C@@H]2CN(C(=O)c3ccnnc3)CC[C@H]21 was read as Tgondii IFNg 4.
Screening COCCN1C(=O)CCc2cc(NC(=O)c3ccccc3Cl)ccc21 returned Tgondii IFNg 24.
For CCOc1ccc2nc(SCc3ccccc3)c(C#N)cc2c1 the results were Tgondii IFNg -103*.
`Cc1nc(-c2ccc(F)cc2)sc1CCNC(=O)c1ccc(C(C)(C)C)cc1` gave Tgondii IFNg -26.

Bioassay records deposited in PubChem BioAssay by Broad Institute.
